According to PubChem BioAssay (NCI):
This is part of a sample that, as a whole, favours compounds with a hit. Of some 79,000 tested, about 15% had one in any assay. Cut-off read from the data, not from the text of the source: active = growth inhibition above about 70%; inactive = the rest.

Assays:
[1] = NCI Yeast Anticancer Drug Screen. Data for the rad50 strain (AID 155);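 note: 0% = growth of vehicle-only cultures of the same strain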; conditions: S. cerevisiae rad50 strain growth inhibition; at 50.0 µM; stronger effect = higher value
Procedure, shortened: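 Inhibition values express reduced yeast growth in compound-treated cultures relative to vehicle-treated controls.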

[2] = NCI Yeast Anticancer Drug Screen. Data for the mec2-1 strain (AID 157); conditions: S. cerevisiae mec2-1 strain, at 50.0 µM, stronger effect = higher value
Procedure, shortened: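 Growth inhibition is read against vehicle-treated controls after compound exposure of the mec2-1 yeast strain, which is defective in DNA damage repair or cell cycle control.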

[3] = NCI Yeast Anticancer Drug Screen. Data for the sgs1 mgt1 strain (AID 161);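 note: 0% = growth of cultures given vehicle only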; conditions: S. cerevisiae sgs1 mgt1 strain, at 50.0 µM, stronger effect = higher value
Procedure, shortened: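 Growth of a repair-deficient yeast mutant was monitored after compound treatment and expressed as inhibition relative to vehicle-treated cultures.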

[4] = NCI Yeast Anticancer Drug Screen. Data for the cln2 rad14 strain (AID 165);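 note: 0% = growth equal to vehicle treated cultures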; conditions: S. cerevisiae cln2 rad14 strain, at 50.0 µM, stronger effect = higher value
Procedure, shortened: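 Growth inhibition, relative to vehicle-treated controls, is the read-out. The test organism is a yeast strain with defined genetic alterations, cln2 rad14.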

[5] = NCI Yeast Anticancer Drug Screen. Data for the bub3 strain (AID 167); conditions: S. cerevisiae bub3 mutant strain, at 50.0 µM, stronger effect = higher value
Procedure, shortened: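 Steps: expose the mutant yeast strain to compound; grow alongside vehicle-treated cultures; measure growth; express inhibition against the vehicle cultures.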

[6] = NCI Yeast Anticancer Drug Screen. Data for the mlh1 rad18 strain (AID 175); conditions: S. cerevisiae mlh1 rad18 strain growth inhibition; at 50.0 µM; stronger effect = higher value
Procedure, shortened: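 Cells of a genetically altered yeast strain, deficient in DNA damage repair, were treated with compound. Their growth was then compared with that of vehicle-treated cultures to give inhibition.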

Measured: growth inhibition

CCCCCCCCCO/N=C\c1c2c(O)c3c(O)c(C)c4c(c3c1O)C(=O)C(C)(O/C=C\C(OC)C(C)C(OC(C)=O)C(C)C(O)C(C)C(O)C(C)/C=C\C=C(\C)C(=O)N2)O4 (stereo not given)
inactive: [1] -1.15% | [2] 19.9% | [3] 11.5% | [4] -13.9% | [5] -6.6% | [6] 30.8%

CN(C)CC1=C(O)c2ccccc2C(=O)C1=O
inactive: [1] -0.25% | [2] -1.2% | [3] 1.1% | [4] 13.7% | [5] 31.6% | [6] -4.2%

C=C1C(=O)SC(=NCc2ccccc2)N1C
inactive: [1] 24.4% | [2] 16.4% | [3] 19.9% | [4] 19.9% | [5] 0% | [6] 25.8%

S=c1sc2c(Cl)nc(Cl)nc2n1-c1ccccc1
inactive: [1] -17.2% | [2] -4.95% | [3] -13.6% | [4] -1% | [5] 9.65% | [6] -11.2%

N#Cc1sc2c(c1O)c(=O)n(-c1ccccc1)c(=S)n2-c1ccccc1
inactive: [1] -40.9% | [2] -36.9% | [3] -37.3% | [4] -23.1% | [5] -54.9% | [6] -47.8%

CC1(c2ccccc2)SCCS1
inactive: [1] 4.9% | [2] 2.05% | [3] -7.7% | [4] -34.3% | [5] -13.9% | [6] -6.4%

Cc1cc([N+](=O)[O-])cc(C)c1N
inactive: [1] 1.6% | [2] -11% | [3] 3.3% | [4] -15% | [5] -4.5% | [6] 7.15%

COc1ccc2c(ccc3nc(C)[nH]c(=O)c32)c1
inactive: [1] 5.3% | [2] -5.35% | [3] 2.95% | [4] -30.2% | [5] -10.6% | [6] -6.3%

CC1(C)C2CCC(CN)C1C2 (stereo not given)
inactive: [1] -11.4% | [2] -44.6% | [3] -1.7% | [4] 13.3% | [5] -20.1% | [6] -15.6%

CC12CCC(CC1=O)C2(C)CCC(N)=O (stereo not given)
inactive: [1] -1.55% | [2] -12% | [3] 18.2% | [4] -11.7% | [5] -17.9% | [6] -8.8%

CCCCCCCCCCCCCCCC(=O)O[C@@H]1[C@@H](C)[C@@]2(O)[C@@H](C=C(CO)C[C@]3(O)C(=O)C(C)=C[C@@H]23)[C@H]2[C@]1(OC(C)=O)[C@]2(C)CO
inactive: [1] 14.8% | [2] 2.75% | [3] 20.1% | [4] 30.9% | [5] 21.1% | [6] -71.2%

CCOC(=O)C(C)(C)OC(C)=O
inactive: [1] 39.2% | [2] 21.4% | [3] 19.6% | [4] 13.8% | [5] 4.2% | [6] 2.15%

CCCCNC(C)(C)CSS(=O)(=O)O
inactive: [1] -12.9% | [2] -23.3% | [3] -22.2% | [4] -59.8% | [5] 4.1% | [6] -14.6%

CC1CCC/C1=C(/I)C(=O)c1ccccc1 (stereo not given)
inactive: [1] 2.25% | [2] -6.75% | [3] 24.6% | [4] 7.85% | [5] -2.15% | [6] -59.6%

Cc1ccc2cc(C)c(C)cc2c1
inactive: [1] 30.6% | [2] -3.35% | [3] -10.8% | [4] 16.1% | [5] -2.6% | [6] 12.8%

CC(C)(C)OC(=O)CC(O)c1ccccc1 (stereo not given)
inactive: [1] 3.8% | [2] -2.9% | [3] 3.65% | [4] -2.45% | [5] -3.7% | [6] 20.8%

CCOC(=O)C(CCC(C)=O)C(=O)OCC
inactive: [1] -1.25% | [2] 12.8% | [3] -6.15% | [4] 24.6% | [5] 5.65% | [6] -19.1%

COC(=O)c1c([N+](=O)[O-])ncn1[C@H]1OC[C@@H](OC(C)=O)[C@@H](OC(C)=O)[C@@H]1OC(C)=O
inactive: [1] -24.8% | [2] -8.6% | [3] -20.9% | [4] -0.8% | [5] -5.5% | [6] 1.55%

C1=CC2=CC=CC3c4nc5ccc6ccccc6c5nc4C(=C1)C23 (stereo not given)
inactive: [1] 11.4% | [2] -9.3% | [3] -0.9% | [4] 4.25% | [5] -2.55% | [6] 8.75%

O=C(Nc1ccccc1Cl)c1ccccc1O
inactive: [1] 10.1% | [2] -8.7% | [3] -3.2% | [4] -48.6% | [5] -5% | [6] -16.4%

CCOC(=O)NC(=O)c1cn(C2OC(COC(=O)CCCCCCCCC(=O)OCC3OC(n4cc(C(=O)NC(=O)OCC)c(=O)[nH]c4=O)C4OC(C)(C)OC34)C3OC(C)(C)OC32)c(=O)[nH]c1=O (stereo not given)
inactive: [1] -42.9% | [2] -39.5% | [3] -27.9% | [4] 10.9% | [5] -16.1% | [6] -24.9%

COCCNc1ccc([N+](=O)[O-])cc1[N+](=O)[O-]
inactive: [1] 1.85% | [2] -1.85% | [3] -3.75% | [4] -26.9% | [5] -8.65% | [6] 7.1%

N#Cc1c(C#N)c(-c2ccco2)n(/N=C/c2ccco2)c1N
inactive: [1] 4.55% | [2] 0.6% | [3] -34.5% | [4] -6.75% | [5] -25.8% | [6] -37.4%

CN(C)c1ccc(Cc2c[nH]c3ccccc3c2=O)cc1
inactive: [1] 8.4% | [2] 12.8% | [3] 18.8% | [4] 12.2% | [5] 25.1% | [6] 9.65%

O=C(NNC1CCN(Cc2ccccc2)CC1)c1ccccc1
inactive: [1] 12.5% | [2] -18% | [3] 5.35% | [4] 16.9% | [5] 2.5% | [6] 13.4%

CSC(C(OC(C)=O)C(OC(C)=O)C(OC(C)=O)C(COC(C)=O)OC(C)=O)n1cnc2c(=S)nc[nH]c21 (stereo not given)
inactive: [1] 26.4% | [2] -12.4% | [3] -11.6% | [4] 13.2% | [5] -0.45% | [6] 1.95%

CCOC(=O)Cn1/c(=N/N=C(\C)c2ccc([N+](=O)[O-])o2)sc2cc(Cl)ccc21
inactive: [1] -5.75% | [2] 9.05% | [3] 4.8% | [4] 14.3% | [5] -4.15% | [6] 3.35%

CC(C)C1OC2(CCCC2)OCC1(C)C (stereo not given)
inactive: [1] -10.2% | [2] -19.4% | [3] -10.4% | [4] -21.8% | [5] -4.7% | [6] -1.1%

CCNc1ccc2c(c1)C(=O)c1ccccc1-2
inactive: [1] 28.9% | [2] 7.5% | [3] 17.4% | [4] 3.6% | [5] -4.05% | [6] -0.05%

CC(=O)NCc1cccc([N+](=O)[O-])c1
inactive: [1] 18.4% | [2] -12.9% | [3] 27.3% | [4] 2.45% | [5] 17.7% | [6] 13.2%

O=[N+]([O-])c1ccc(CS(=O)(=O)O)cc1
inactive: [1] 6.25% | [2] -9.05% | [3] -6.4% | [4] -15.1% | [5] 8.8% | [6] -5.6%

O=C(NC(CC(NC(=O)OCc1ccccc1)NC(=O)OCc1ccccc1)NC(=O)OCc1ccccc1)OCc1ccccc1
inactive: [1] -2.55% | [2] 7.1% | [3] -0.1% | [4] 5.6% | [5] 0.85% | [6] -4.55%

CC(=O)Oc1ccc(C2(OC(C)=O)c3ccccc3C(=O)c3ccccc32)cc1
inactive: [1] 11.5% | [2] 9.9% | [3] 34.4% | [4] 34.1% | [5] -8.5% | [6] 31.8%

CCOC(=O)NC(=O)CC#N
inactive: [1] -5.5% | [2] -29.8% | [3] 13.4% | [4] 5.05% | [5] -4.2% | [6] 10.7%

Oc1ccc(-c2csc(NNC3=NC/C(=C/c4ccc5c(c4)OCO5)S3)n2)cc1O
inactive: [1] 30.9% | [2] -16.9% | [3] 40.4% | [4] -11.4% | [5] 21.1% | [6] 40.8%

CC1(C)N(/N=C/c2ccccc2)C(c2ccccc2)C(c2ccccc2)N1/N=C/c1ccccc1 (stereo not given)
inactive: [1] -8.95% | [2] -6.45% | [3] 6.25% | [4] -11.3% | [5] 2.65% | [6] 9.75%

Nc1nc(-c2ccc(-c3ccccc3)cc2)cc(=O)[nH]1
inactive: [1] 0.25% | [2] 27.6% | [3] -4.8% | [4] -8.25% | [5] 7.5% | [6] -25.8%

Brc1ccc(C(c2ccc(Br)cc2)C(Br)(Br)Br)cc1
inactive: [1] 2.8% | [2] 3.75% | [3] 1.9% | [4] -12.9% | [5] 1.5% | [6] 8.2%

O=[n+]1c2c(n([O-])c3cc(Cl)c(Cl)cc31)CCCC2
inactive: [1] 11.8% | [2] 11.2% | [3] 17.5% | [4] -2% | [5] 25.9% | [6] 4.9%

Cc1ccc(N(C(=O)Nc2ccccc2)C2=NCC(C)S2)cc1C (stereo not given)
inactive: [1] -29.5% | [2] -17.9% | [3] -37.4% | [4] 2.5% | [5] 39.3% | [6] -39.6%
